# Reference: PubChem BioAssay (NCATS)
# Results filed as inconclusive are left out. Entries that show only a call come without a potency. The source made the active and inactive calls. The call rests on the fitted dose curve; in most records, active means well fitted inhibition curve with a large enough effect; inconclusive means small, poorly fitted or top-dose-only effect; inactive means no such curve, though single readings can be large or run the other way.
# Assay: S16 Schwann cell PMP22 intronic element firefly luciferase assay (AID 624032); further: nearly all actives have a fitted effect of over 30% in size
# Settings: S16 rat Schwann cells, PMP22 element FLuc, 24 h; series mostly up to 57.5 µM
# Excerpt: Charcot-Marie-Tooth-Association [CMTA]
# National Center for Advancing Translational Sciences [NCATS]
# Charcot-Marie-Tooth (CMT) disease was first characterized by Jean-Martin Charcot and Pierre Marie in France and, independently, by Howard Henry Tooth in England in 1886. CMT is one of the most common inherited neurological diseases, affecting approximately 1 in 2,500 Americans. […] The most prevalent type of CMT is known as CMT1A and caused by a duplication of the PMP22 gene which leads to over-expression of this protein. PMP22 is a glycosylated intrinsic membrane protein accounting for 2-5% of the myelin protein content, and its over-expression results in demyelination and subsequently axonal loss.
# A pair of cellular transcription-based assays was developed in the S16 rat Schwann cell lines (Hai, M., et al., 2002) stably transfected with orthogonal reporters - firefly luciferase (Fluc) and beta-lactamase (beta-Lac) - whose expression is driven by an intronic regulatory element of the PMP22 gene (Jones, E.A., et al., 2011) to recapitulate endogenous expression of PMP22. The current assay employs Fluc to report on PMP22 expression. A comprehensive library of approved drugs, the NCGC Pharmaceutical Collection (Huang, R., et al., 2011), was screened in the cross-validating platform of the orthogonal reporter assays to identify drug modulators inhibitory towards PMP22 expression.
# A set of counter-screens was devised to address non-specific activity of the library. An ATP-dependent CellTiter-Glo assay (developed by Promega Corp) was utilized to control cell viability. In addition, biochemical Fluc enzyme assay was performed to assess direct inhibition of the Fluc enzymatic activity.
# Hai, M., Muja, N., DeVries, G.H., Quarles, R.H. and Patel, P.I. Comparative analysis of Schwann cell lines as model systems for myelin gene transcription studies. J Neurosci Res, 2002. 69(4): pp 497-508
# Huang, R., Southall, N., Wang, Y., Yasgar A., Shinn P., Jadhav, A. , Nguyen, D.-T. and Austin, C.P., The NCGC pharmaceutical collection: a comprehensive resource of clinically approved drugs enabling repurposing and chemical genomics. Sci Transl Med, 2011. 3(80): p. 80ps16.
# S16 Schwann cell PMP22 intronic element firefly luciferase assay
# The FLuc-expressing S16 cells were seeded in white solid 1536-well plates at between 500-750 cells/4uL in DMEM medium containing 10% FBS, w/o phenol red. After overnight incubation at 37 degree Celsius/5% C02, 23 nL of compounds or DMSO were delivered to each well using a pin tool, followed by 24h-incubation at 37 degree Celsius/5% C02. Then 4 uL ONE-Glo luminescent substrate mix (Promega) was added to each well. Luminescence was measured on a ViewLux plate reader (Perkin Elmer). The % activity was determined by normalizing to the average readings of PTC124 (a positive control) - treated cells relative to DMSO-treated cells (0% Activity). The concentration-effect curves were then classified based on curve quality (r2), response magnitude and degree of measured activity.
# Potency means the concentration at half of the fitted maximal effect.
row,SMILES,Potency
1,CCN[C@]1(c2cccs2)CCCCC1=O,inactive
2,O=C1C=C2C=CC3C[C@@]2(O1)C1CCCCN31 (stereo not given in full),0.51 µM (active)
3,C[C@]12CC[C@H](OS(=O)(=O)O)CC1=CCC1C2CC[C@]2(C)C(=O)CC[C@@H]12 (stereo not given in full),inactive
4,COc1cc2c(cc1OC)[C@@]13CCN4CC5=CCOC6CC(=O)N2C1[C@H]6[C@@H]5C[C@@H]43 (stereo not given in full),inactive
5,CC[C@]1(c2cccc(O)c2)CCCCN(C)C1,inactive
6,CN[C@@H](C)[C@H]1CC[C@@H](N)[C@@H](O[C@@H]2[C@@H](O)[C@@H](O[C@H]3OC[C@@](C)(O)[C@@H](NC)[C@@H]3O)[C@H](N)C[C@@H]2N)O1 (tested in a mixture with another compound),inactive
7,O=c1ccc2cc(O[C@H]3O[C@@H](CO)[C@@H](O)[C@@H](O)[C@@H]3O)c(O)cc2o1,inactive
8,CC[C@@]1(c2ccc(N)cc2)CCC(=O)NC1=O,inactive
9,CCN(CC)C(=O)N[C@@H]1C[C@@H]2c3cccc4[nH]cc(c34)C[C@H]2N(C)C1,inactive
10,C[C@H](N)[C@@H](O)c1ccccc1,inactive
11,COc1cc(CNC(=O)CCCC/C=C/C(C)C)ccc1O,9.07 µM (active)
12,C[N+]1([O-])[C@@H]2CC(OC(=O)[C@@H](CO)c3ccccc3)C[C@@H]1[C@H]1O[C@H]12 (stereo not given in full),inactive
13,CNC[C@H](O)c1ccc(O)cc1,inactive
14,C#CCN(C)[C@@H](C)Cc1ccccc1,inactive
15,C[N+]1([O-])[C@@H]2CC[C@H]1CC(OC(=O)[C@@H](CO)c1ccccc1)C2 (stereo not given in full),inactive
16,CCCC[N+]1(C)C2CC(OC(=O)C(CO)c3ccccc3)CC1C1OC12 (stereo not given),inactive
17,CCNC[C@H](O)c1cccc(O)c1,inactive
18,Clc1ccc([C@@H](OCCN2CCCCC2)c2ccccc2)cc1,inactive
19,C[C@@]12CCC(=O)C=C1C=C[C@H]1[C@H]3CC[C@](O)(CCC(=O)O)[C@]3(C)CC[C@@H]12,inactive
20,CO[C@@H](COC(N)=O)C1=C(N2CC2)C(=O)C(C)=C(N2CC2)C1=O,36.1 µM (active)

row,SMILES,Potency
1,[Hg+][c]1ccccc1,1.02 µM (active)
2,C[S+](CC[C@H](N)C(=O)O)C[C@H]1O[C@@H](n2cnc3c(N)ncnc32)[C@H](O)[C@@H]1O (stereo not given in full),inactive
3,CC([C@H](O)c1ccccc1)N(C)C (stereo not given in full),inactive
4,CN(C)[C@@H]1C(=O)C(C(N)=O)=C(O)[C@]2(O)C(=O)C3=C(O)c4c(O)ccc(Cl)c4[C@](C)(O)[C@H]3C[C@@H]12,inactive
5,CC(=O)O[C@H]1CC[C@@]2(C)C(=CC[C@@H]3[C@H]2CC[C@]2(C)C(=O)CC[C@H]32)C1,inactive
6,CC(C)(O)C1C2OC(=O)C1[C@]1(O)C[C@H]3O[C@]34C(=O)O[C@H]2[C@]14C (stereo not given in full) (tested in a mixture with another compound),inactive
7,CC(C)n1c(/C=C/[C@H](O)C[C@H](O)CC(=O)O)c(-c2ccc(F)cc2)c2ccccc21,11.4 µM (active)
8,C[C@@]12CC[C@H]3[C@@H](CC[C@@H]4C[C@H]5S[C@H]5C[C@]43C)[C@H]1CC[C@H]2O,7.75 µM (active)
9,CC(C)CC(CN)CC(=O)O (stereo not given),inactive
10,CC(C)N(CC[C@@](C(N)=O)(c1ccccc1)c1ccccn1)C(C)C,inactive
11,COc1ccc2c(c1OC)CN1CCc3cc4c(cc3[C@H]1C2)OCO4,inactive
12,CC(C)C[C@H]1C(=O)N2CCCC2[C@]2(O)O[C@](NC(=O)[C@@H]3C=C4c5cccc6[nH]c(Br)c(c56)C[C@H]4N(C)C3)(C(C)C)C(=O)N12 (stereo not given in full),8.09 µM (active)
13,N[C@H]1C[C@H]1c1ccccc1,inactive
14,CNC(C)[C@@H](O)c1ccc(O)cc1 (stereo not given in full),inactive
15,C=CC1CN2CCC1CC2C(OC(=O)OCC)c1ccnc2ccc(OC)cc12 (stereo not given),inactive
16,NCC[C@H](O)C(=O)N[C@H]1C[C@@H](N)[C@@H](O[C@H]2O[C@@H](CN)[C@@H](O)[C@@H](O)[C@@H]2N)[C@@H](O[C@H]2O[C@@H](CO)[C@@H](O)[C@@H]2O)[C@@H]1O,inactive
17,C[C@H](NC(C)(C)C)C(=O)c1cccc(Cl)c1,inactive
18,C[N+]1(C)[C@@H]2CC[C@H]1CC(OC(=O)[C@@H](CO)c1ccccc1)C2 (stereo not given in full),inactive
19,ClC1=C(Cl)C2(Cl)C3C4CC(C5OC45)C3C1(Cl)C2(Cl)Cl (stereo not given),inactive
20,CN(C)C(=O)Oc1cc(OC(=O)N(C)C)cc([C@@H](O)CNC(C)(C)C)c1,inactive
